# The panel holds about 79,000 compounds, 15% with a hit somewhere; the sample as a whole holds those more often. Values without a mark were called inactive. Activity calls are given as the source filed them. Cut-off read from the data, not from the text of the source: active = growth inhibition above about 70%; inactive = the rest.
# How the values were obtained:
# [1] = NCI Yeast Anticancer Drug Screen. Data for the rad50 strain (AID 155);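 note: 0% = growth of vehicle-only cultures of the same strain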; settings: S. cerevisiae rad50 strain growth inhibition, hits give high values
# Procedure, shortened: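 Compounds were tested on a yeast strain with an engineered DNA damage repair alteration; the reported value is growth inhibition normalised to vehicle treatment.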
# [2] = NCI Yeast Anticancer Drug Screen. Data for the mec2-1 strain (AID 157); settings: S. cerevisiae mec2-1 strain, hits give high values
# Procedure, shortened: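 Compounds were applied to mec2-1 yeast cells. Their growth was then compared with that of vehicle-treated cultures to give growth inhibition.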
# [3] = NCI Yeast Anticancer Drug Screen. Data for the sgs1 mgt1 strain (AID 161);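 note: 0% = growth of cultures given vehicle only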; settings: S. cerevisiae sgs1 mgt1 strain, hits give high values
# Procedure, shortened: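 This yeast growth screen uses a strain with defined DNA-repair lesions; compound-treated growth is compared with vehicle-treated growth.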
# [4] = NCI Yeast Anticancer Drug Screen. Data for the cln2 rad14 strain (AID 165);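 note: 0% = growth equal to vehicle treated cultures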; settings: S. cerevisiae cln2 rad14 strain, hits give high values
# Procedure, shortened: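 Strain: cln2 rad14 yeast, altered in cell cycle control and DNA damage repair. Read-out: growth inhibition vs vehicle.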
# [5] = NCI Yeast Anticancer Drug Screen. Data for the bub3 strain (AID 167); settings: S. cerevisiae bub3 mutant strain, hits give high values
# Procedure, shortened: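 Growth of a checkpoint-deficient yeast mutant is measured after compound exposure. Values represent inhibition relative to vehicle.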
# [6] = NCI Yeast Anticancer Drug Screen. Data for the mlh1 rad18 strain (AID 175); settings: S. cerevisiae mlh1 rad18 strain growth inhibition, hits give high values
# Procedure, shortened: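 A repair-deficient yeast strain is exposed to test compound, and growth is scored relative to vehicle-treated controls.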
# [7] = at 5.0 µM (retest, dose inferred, filed as 0.5)
# [8] = at 50.0 µM (retest, dose inferred, filed as 5.0)
SMILES,"growth inhibition [1, 7]","growth inhibition [1, 8]",growth inhibition ([1]; at 50.0 µM),"growth inhibition [2, 7]","growth inhibition [2, 8]",growth inhibition ([2]; at 50.0 µM),"growth inhibition [3, 7]","growth inhibition [3, 8]",growth inhibition ([3]; at 50.0 µM),"growth inhibition [4, 7]","growth inhibition [4, 8]",growth inhibition ([4]; at 50.0 µM),"growth inhibition [5, 7]","growth inhibition [5, 8]",growth inhibition ([5]; at 50.0 µM),"growth inhibition [6, 7]","growth inhibition [6, 8]",growth inhibition ([6]; at 50.0 µM)
CC(=O)C(CN(C)C)C(c1ccccc1)c1c(O)c2ccccc2oc1=O (configuration not stated),22%,22%,65.7%,20%,20%,54.4%,4%,4%,70.8% (active),-4%,-4%,64%,13%,13%,59.6%,17%,17%,64.2%
[Br][Sn]([CH]1CCCCC1)([CH]1CCCCC1)[CH]1CCCCC1,98% (active),99% (active),98.6% (active),100% (active),100% (active),99.1% (active),99% (active),99% (active),98.5% (active),57%,98% (active),98.5% (active),23%,99% (active),98.5% (active),99% (active),99% (active),98.8% (active)
CC1=CCC2(C)C3CCC4(C)C(O)CCC4C3CCC2(C)C1 (configuration not stated),-17%,90% (active),70.8% (active),-17%,95% (active),11.9%,-6%,97% (active),63.8%,-6%,83% (active),9.1%,-25%,94% (active),39.5%,-10%,96% (active),58.6%
COc1cc(/C=C/c2ccc(OC)c(OC)c2)cc(OC)c1,-6%,10%,26.1%,-2%,26%,15.1%,-3%,68%,79% (active),-4%,16%,47.6%,1%,69%,66.9%,-3%,12%,59.5%
C[n+]1[se]nc2cc(C(=O)c3ccccc3)ccc21 (tested in a mixture with another compound),99% (active),99% (active),99.3% (active),99% (active),99% (active),99.2% (active),98% (active),99% (active),99% (active),96% (active),99% (active),99% (active),98% (active),99% (active),99% (active),99% (active),99% (active),99.3% (active)
CCCCCCCC[N+](CCCC)(CCCC)CCCC (tested in a mixture with another compound),99% (active),99% (active),99.5% (active),99% (active),100% (active),99.7% (active),100% (active),100% (active),99.5% (active),97% (active),99% (active),99.5% (active),100% (active),99% (active),99.7% (active),99% (active),99% (active),99.3% (active)
CC(Br)CN(CC(C)Br)c1ccc2c(c1)Cc1ccccc1-2 (configuration not stated),12%,73% (active),82.8% (active),2%,69%,70.4% (active),8%,87% (active),93.2% (active),-16%,85% (active),56.3%,-7%,92% (active),85.5% (active),2%,82% (active),91.7% (active)
CC(=O)[CH-]C(=O)c1ccccc1.CC(=O)[CH-]C(=O)c1ccccc1.C[C@]12CCC(=O)C=C1CC[C@@H]1C2CC[C@@]2(C)C1CC[C@]2(C)[O-].C[C@]12CCC(=O)C=C1CC[C@@H]1C2CC[C@@]2(C)C1CC[C@]2(C)[O-].Cl.[Ti+4] (some centres not stated),33%,76% (active),86.8% (active),26%,87% (active),85% (active),37%,93% (active),84.8% (active),13%,72% (active),86.1% (active),39%,94% (active),84.5% (active),37%,90% (active),81.2% (active)
O=C1NC(=O)C(C(c2ccnc3ccccc23)C2C(=O)NC(=O)NC2=O)C(=O)N1,-6%,-6%,30.1%,0%,-6%,34%,-5%,-4%,55.9%,3%,-7%,62.6%,-6%,5%,42.6%,0%,-5%,35.8%
